Results on 88 compounds are retold here after PubChem BioAssay AID588334 (Broad Institute, 2011).

Out of some 300,000 compounds screened, about 2,300 (0.77%) were called active.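 How the source made its calls: active means mean activation of at least 80% with every replicate also reaching 80%; inconclusive means mean reaches 80% but some replicate falls short; inactive means the rest.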 For the sample, actives were picked, then their nearest neighbours and some compounds at random.

This test in a line: MITF-driven TRPM1 luciferase induction in melanoma cells – cell-based, SK-MEL-5, single point, primary screen (AID 588334).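 Further: 0% = neutral control wells and 100% = parthenolide positive control wells.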 The note with it: SK-MEL-5 TRPM1-promoter luciferase, 24 h; at 12.5 µM; hits give high values; % of positive control, neutral wells = 0.
`c1csc(-c2nc(-c3ccncc3)no2)c1`: the activation was 113% (active).
For `CN[C@H](C(=O)NC[C@H]1O[C@@H](n2cnc3c(N)ncnc32)[C@H](O)[C@@H]1O)[C@@H](C)OCc1ccccc1`, the activation is 17% (inactive).
With `O=C(OCC(=O)N1CCCC1)c1ccco1`, the activation was 4.95% (inactive).
`CC(C)Cn1cnc2c(SCc3ccc(Cl)cc3)nc(N)nc21`: the activation is 12.1% (inactive).
`O=C(NN=Cc1ccccc1O)NN=Cc1ccccc1O`: the activation is -21.8% (inactive).
Consider `Cc1cc(CN(C)C(=O)c2cc(COc3ccc(C)c(C)c3)on2)n[nH]1`, for which the activation was 11.7% (inactive).
The result for `CN(C)c1ccc(CSc2ccccc2)cc1` reads 106% (active); that for `O=C(C[C@H]1C[C@H](C(=O)N2CCOCC2)[C@@]2(CCC3CCCC3)c3[nH]c4ccc(Cl)cc4c3CCN2C1=O)NCc1ccco1`, -16.1% (inactive).
Regarding `O=C(NC1=NCCS1)c1ccc(Cl)s1`, the activation is 121% (active).
As for `CCC(=O)c1cc(F)ccc1OCC(=O)Nc1ccc2c(c1)OCCO2`, the activation was 22.6% (inactive).
For the compound `COC(=O)[C@@]1(C)[C@H]2C(=O)N(Cc3ccccc3)C(=O)[C@H]2[C@H]2CN=C(SCC3CC3)N21`, the activation was -1.12% (inactive).
Then `CC1CCCN(c2ccc(C(=O)NCCc3ccccc3)cn2)C1` (stereo not drawn), with 126% (active); and `O=C(Nc1nc(-c2cccnc2)cs1)c1ccccc1F`, with 72.7% (inactive); and `CC1(C)C[C@H]2C3=CCC4[C@@]5(C)CC[C@H](O)[C@](C)(CO)C5CC[C@@]4(C)[C@]3(C)C[C@@H](O)[C@@]2(CO)[C@@H](O)[C@@H]1O` (stereo partly drawn), with -11.2% (inactive).
The result for `CC(C)(C)OC(=O)N1CCC(C(=O)Nc2cccc(C(=O)NCCc3ccccc3)c2)CC1` reads 0.242% (inactive); that for `C=CCn1c(=O)n(C)c2c(=O)n(C)c(=O)n(C)c21`, -2.68% (inactive); that for `O=C(CSCc1ccccc1)N1CCc2ccccc21`, 95% (active).
Turning to `CCCCN(C(=O)c1cccc(N2C(=O)c3ccccc3C2=O)c1)c1c(N)n(CCCC)c(=O)[nH]c1=O`, the activation is -1.35% (inactive).
With `NC(=O)c1ncn([C@@H]2O[C@H](CNCc3cnc(N4CCOCC4)s3)[C@@H](O)[C@H]2O)n1`, the activation is -0.075% (inactive).
Then `Nc1nnc(SCn2nnc3ccccc3c2=O)s1`, with -7.75% (inactive); and `O=C(Nc1cccc(F)c1)NC1CCCc2ccccc21` (stereo not drawn), with 11.6% (inactive).
In the case of `COc1cc(O)c2c(=O)c3c(O)c(O)ccc3oc2c1OC`, the activation was 2.79% (inactive).
Take `Cc1ccc(C(=O)O)c(NC=O)c1OCc1ccccc1`: the activation was 11% (inactive).
As to `O=C(Nc1ccc(N2CCCC2=O)cc1)c1cncc(Br)c1`, the activation is 114% (active).
Take `CC(C=Cc1ccccc1)=NNS(=O)(=O)c1ccc([N+](=O)[O-])cc1`: the activation was -13.6% (inactive).
Regarding `Cc1cc(C)c2nc(NC(=O)C3CCCO3)sc2c1` (stereo not drawn), the activation was 81.4% (active).
`Cc1cccc(NC(=O)c2ccc(S(=O)(=O)N(C)c3ccccc3)cc2)n1`: the activation was 1.38% (inactive).
The result for `S=C(c1ccc(-c2ccccc2)o1)N1CCCCC1` reads 99.8% (active); that for `CCOc1ccc(C(=O)Nc2cccc(-c3ccc4nncn4n3)c2)cc1`, 52.8% (inactive); that for `COc1cc(OC)cc(-c2c(C#Cc3ccsc3)c3cc(-c4ccc(SC)cc4)ccc3n2C)c1`, 6.54% (inactive).
For the compound `CCCN(CCC)S(=O)(=O)c1cc2c(cc1Br)CCN2C(=O)CC`, the activation was 3.88% (inactive).
With `CC(=O)OC1CCC2(C)C(=CCC3C4CC(=O)N(O)C(=O)C4(C)CCC32)C1` (stereo not drawn), the activation is -5.88% (inactive).
As to `COc1ccc(S(=O)(=O)N(C)C)cc1NC(=O)CSc1ncccn1`, the activation is 0.656% (inactive).
Regarding `O=C(Nc1cccc(S(=O)(=O)N2CCOCC2)c1)C12CC3CC(CC(C3)C1)C2`, the activation was 12.4% (inactive).
For the compound `COc1ccc(NC(=O)Nc2cccc3cccnc23)cc1`, the activation was 40.1% (inactive).
Consider `COCCNC(=O)Cn1cc(C(=O)c2cccs2)c2ccccc21`, for which the activation was 7.95% (inactive).
On to `O=C1C[C@@H]2c3c(cccc3CN1Cc1ccccc1)C[C@@H](O)[C@H]2O`, for which the activation is 8.46% (inactive).
For `COc1ccc(N2CCN(Cc3nnc(-c4ccccc4)o3)CC2)cc1`, the activation is -2.12% (inactive).
Turning to `CSc1ccccc1NC(=O)c1ccc2c(c1)CCN2S(C)(=O)=O`, the activation was 25.3% (inactive).
As for `CC(C)c1ccc(C=NNc2ccc([N+](=O)[O-])cn2)cc1`, the activation was 16.4% (inactive).
As for `O=C(NNC(=S)NC1CCCCC1)c1ccccc1Cl`, the activation was 9.14% (inactive).
As to `CN1CCN(C(=O)c2ccc(-c3ccc(Br)cc3)o2)CC1`, the activation was 123% (active).
`CSCCC1NC(=O)N(CC(=O)Nc2cccc(S(=O)(=O)N3CCCCCC3)c2)C1=O` (stereo not drawn): the activation is 11.8% (inactive).
For the compound `CCC(C)C1(C2CCCC2)NC(=O)NC1=O` (stereo not drawn), the activation is -0.575% (inactive).
The result for `CC(C)(C)c1nnc2sc(SCC(O)=C(C#N)c3nc4ccccc4[nH]3)nn2c1=O` reads 7.19% (inactive); that for `COc1ccc(/C=N/NC(=O)Nc2ccc3nsnc3c2)c(OC)c1`, 4.9% (inactive); that for `COc1ccc(-c2noc(CCCC(=O)NC3CCCC3)n2)cc1OC`, 4.98% (inactive).
The result for `COc1ccc(NC(=O)Nc2ccc3nsnc3c2)cc1` reads 92.9% (active); that for `CC[C@]12c3[nH]c4ccc(Cl)cc4c3CCN1C(=O)[C@@H](CC(=O)NCCCOC)C[C@@H]2C(=O)N1CCN(C(=O)C2CC2)CC1`, -3.13% (inactive).
Then `Cc1ccc2cc(/C=N/NC(=O)[C@@H]3CCCN3)c(Cl)nc2c1`, with 19.1% (inactive).
`NC1=NOC(=O)C1C1CCCCC1` (stereo not drawn): the activation is -0.578% (inactive).
For `O=C(NCc1ccccc1)c1cccc(NC(=O)C2CCCCC2)c1`, the activation was -5.07% (inactive).
In the case of `O=C(c1cnn2ccccc12)N1CCc2ccccc21`, the activation is 91.5% (active).
As for `Cc1ccc(OCc2cc(C(=O)N(C)CCc3ccccc3)no2)cc1C`, the activation is 111% (active).
With `CCCCN1CC(COc2ccccc2)Oc2cccc(F)c2S1(=O)=O` (stereo not drawn), the activation was -2.06% (inactive).
In the case of `Cc1ccoc1C(=O)Nc1cccc(Oc2ccccc2)c1`, the activation was 87% (active).
For `COc1cc(C(=O)N2CCN(S(=O)(=O)c3ccc(C(C)C)cc3)CC2)ccc1OCC(=O)N1CCOCC1`, the activation is -0.869% (inactive).
Regarding `O=C(COC(=O)c1ccccc1C(=O)c1ccccc1)c1ccco1`, the activation was 1.5% (inactive).
The result for `COc1ccc(CN2C(CC(=O)Nc3cccnc3)c3ccc(C(F)(F)F)cc3S2(=O)=O)cc1` (stereo not drawn) reads 11.4% (inactive); that for `CC(C)(C)c1ccc(/C=C/C(=O)Nc2ncccn2)cc1`, 118% (active); that for `COc1ccc(-c2c(C#Cc3ccccc3)c3ccccc3n2C)cc1`, 85.9% (active).
In the case of `C[C@H](O)[C@@H]1C(=O)N2CCc3ccc(N4CCOCC4)cc3[C@@H]2C[C@@H]1N(C)C(=O)C(C)(C)C`, the activation is 3.72% (inactive).
For `C=CCNC(=O)/C=C/c1ccc(C(C)C)cc1`, the activation is 89.4% (active).
As for `CC(=NNC(=O)c1ccncc1)c1ccc(Cl)c(Cl)c1`, the activation was 4.45% (inactive).
`CCOC(=O)c1ccccc1OC(=O)Oc1ccccc1C(=O)OCC`: the activation is -22.1% (inactive).
Take `O=C(CNC(=O)c1cc(S(=O)(=O)N2CCOCC2)ccc1N1CCCC1)Nc1ccc(F)c(F)c1`: the activation was -3.17% (inactive).
Then `Cc1ccc(C(=O)Nc2ccccc2-c2ccccc2)cc1S(=O)(=O)Nc1ccccc1`, with 3.07% (inactive).
`Cc1ccc(S(=O)(=O)N2CCN(C(=O)c3cc(S(=O)(=O)N4CCOCC4)ccc3F)CC2)cc1`: the activation is -4.55% (inactive).
With `CC1C(C)N(C(=O)CCl)c2ccccc2N1C(=O)CCl` (stereo not drawn), the activation was -89.8% (inactive).
As for `O=C(NNc1ncnc2c1cnn2-c1ccccc1)c1ccco1`, the activation was 2.51% (inactive).
`CC1CN(Cc2ccccc2)C(=S)NC1=O` (stereo not drawn): the activation was 3.25% (inactive).
The result for `COc1ccc(CNc2nc(NCc3ccc(OC)cc3)c3ncn(C4CCCC4)c3n2)cc1` reads -22% (inactive).
Consider `Cc1nc(NC(=O)c2ccc3c(c2)OCCO3)ccc1Br`, for which the activation is 122% (active).
`FC(F)(F)c1cccc(Nc2ncnc3ccccc23)c1`: the activation was 0.633% (inactive).
The result for `CN(C(=O)c1cccc(NC(=O)Cc2ccc(NC(=O)C3CCCN(C(=O)C4CCCC4)C3)cc2)c1)C1CCC1` (stereo not drawn) reads -9.98% (inactive).
Take `CC(=O)Nc1ccc(-c2csc(NC=C3C(=O)OC(C)(C)OC3=O)n2)cc1`: the activation is 8.13% (inactive).
Consider `COc1ccccc1-c1nnc2n1N=C(c1ccc(OC(F)F)c(OCC3CC3)c1)CS2`, for which the activation is 3.16% (inactive).
For `Cc1ccccc1OCC(=O)Nc1ccc(S(=O)(=O)N2CCOCC2)cc1`, the activation is -5.13% (inactive).
In the case of `COC(=O)c1ccc(CNC(=O)Cn2cc(C)c(=O)[nH]c2=O)cc1`, the activation was 2.68% (inactive).
With `COc1ccccc1-c1sc2ccccc2c1C#CC1(O)CCCCC1`, the activation is 5.32% (inactive).
Regarding `O=C(NCc1cccnc1)C(=O)Nc1nc(-c2ccccc2)cs1`, the activation is 54.4% (inactive).
As to `COc1ccc(N=C(C)c2sc3ccccc3c2O)cc1`, the activation was 123% (active).
Then `CCOC(=O)C1=CN(Cc2ccc(Br)cc2)S(=O)(=O)N(C)C1C` (stereo not drawn), with -0.639% (inactive); and `O=C(Cc1ccc(NC(=O)C2CCCN(C(=O)CCc3ccccc3)C2)cc1)Nc1ccc(C(=O)N2CCOCC2)cc1` (stereo not drawn), with 8.07% (inactive).
On to `Cc1ccc(NC(=O)COc2ccc(/C=N\NC(=O)c3cccnc3)cc2)cc1C`, for which the activation was 13.6% (inactive).
`Cc1ccc(-c2cc(C(=O)N3CCc4ccccc4C3)no2)cc1`: the activation was -5% (inactive).
Regarding `CC[C@]12c3[nH]c4cc(CCC(=O)N(C)C)ccc4c3CCN1C(=O)[C@@H](CC(=O)NCC13CC4CC(CC(C4)C1)C3)C[C@@H]2C(=O)N1CCN(C(=O)C2CC2)CC1`, the activation is 5.19% (inactive).
Then `COc1ccc(-c2csc(-c3cccs3)n2)cc1OC`, with 56.3% (inactive).
